Source: PubChem BioAssay
CYP2C19 act: activators of human cytochrome P450 2C19; activation factor at 5 µM; AID 1025; P33261; recombinant CYP2C19, luciferin-H EGE luminescence; active compounds read high; 0 = fully inhibited enzyme, 1 = untreated enzyme; 96,000 tested, under 10 active;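 active = activation factor of at least 2 at 5 µM in the primary screen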;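 also: 0 = wells with 2.5 mM tranylcypromine and 1 = vehicle-only wells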
PostGolgi yeast: growth inhibition of a yeast mutant, post-Golgi transport screen; post-Golgi transport phenotypic cell assay; inhibition, % at 10 µM; 98,000 compounds, 0.9% hits; AID 739;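 also: yeast cells grown in 1536-well plates; yeast grown about 18 h at 30C before absorbance read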
CYP2C19 inhib: blocks human cytochrome P450 2C19; CYP2C19 Supersomes, luciferin-H EGE luminescence, 30 min; P33261; inhibition, % at 5 µM; 96,000 compounds, 21% hits; AID 778;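 active = CYP2C19 inhibition above a set limit at 5 µM in the primary screen, cut at about 50% in these data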;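 also: plate controls were negative control wells for no effect and 2.5 mM tranylcypromine positive control for full effect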
CYP2C9 activ: CYP2C9 (human) activation; recombinant CYP2C9, luciferin-H conversion, luminescence; active compounds read high; factor 1 = untreated enzyme, 0 = blocked; activation factor at 5 µM; 96,000 compounds, 1.4% hits; AID 1024;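 active = activation factor of 2 or more for CYP2C9 at a 5 µM dose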;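 also: 0 = sulfaphenazole-blocked wells and 1 = vehicle-only wells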
Target sequence (P11712 whole entry, looked up): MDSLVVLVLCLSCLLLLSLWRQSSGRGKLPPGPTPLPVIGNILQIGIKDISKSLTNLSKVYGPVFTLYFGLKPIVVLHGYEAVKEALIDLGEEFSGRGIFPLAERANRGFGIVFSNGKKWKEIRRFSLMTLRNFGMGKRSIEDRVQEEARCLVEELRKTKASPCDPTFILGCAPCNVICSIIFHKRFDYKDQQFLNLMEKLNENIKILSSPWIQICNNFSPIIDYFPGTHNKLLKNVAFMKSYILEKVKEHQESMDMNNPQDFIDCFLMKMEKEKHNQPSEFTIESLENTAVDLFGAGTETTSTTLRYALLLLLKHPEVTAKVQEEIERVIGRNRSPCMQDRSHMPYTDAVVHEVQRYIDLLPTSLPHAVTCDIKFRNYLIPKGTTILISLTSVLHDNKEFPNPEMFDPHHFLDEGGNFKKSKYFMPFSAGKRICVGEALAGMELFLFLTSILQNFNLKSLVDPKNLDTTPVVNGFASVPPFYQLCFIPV
PostGolgi ctrl: growth of the yeast control strain, post-Golgi counter-screen. efflux-deficient yeast background strain, growth absorbance A615, 16 h. 98,000 compounds, 5% hits. inhibition, % at 10 µM. AID 738
CYP2C9 inh: inhibitors of human CYP2C9. P11712. CYP2C9 Supersomes, luciferin-H conversion, luminescence. inhibition, % at 5 µM. 96,000 compounds, 20% hits;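 active = blocking of liver enzyme CYP2C9 beyond about 50% at 5 µM, limit read from the data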
The depositor's hits bear a star; . = no result given. In the library only some 32% were active in any assay of this set; here they are far more common. Rule as the data show it, unless noted: active = inhibition above about 30%; inactive = the rest.

SMILES	CYP2C19 act	PostGolgi yeast	CYP2C19 inhib	CYP2C9 activ	PostGolgi ctrl	CYP2C9 inh
CC(C)CC1NC(=O)N(CC(=O)N2CCN(S(=O)(=O)c3ccccc3)CC2)C1=O (configuration not stated)	1	-0.6	-3.2	1	2.4	-1.9
O=C(O)CN=C(NS(=O)(=O)c1ccccc1)c1ccccc1	0.9	1.4	12.0	0.9	-0.7	6.7
COc1cc(-c2nnc(SCC3(c4ccccc4)OCCO3)o2)cc(OC)c1OC	0.2	-4.0	76.3*	1.6	6.9	-64.7
COc1ccc(N(C)S(=O)(=O)c2cccc(C(=O)NC3=NCCS3)c2)cc1	0.6	-2.4	43.8	0.4	4.6	63.8*
O=C(O)CSc1nnc(SCc2cccc3ccccc23)s1	1	2.9	-4.1	0.5	3.8	45.5
CCCCNC(=O)Nc1cc(C(=O)OC)ccc1Cl	0.8	-0.5	22.7	1.1	-3.0	-11.1
O=C(Cn1ncn2c(cc3ccccc32)c1=O)NCc1ccco1	0.4	7.2	62.5*	0.8	2.1	15.5
COc1nc(Nc2cccc(C)c2)nc(N2CCCCC2)n1	1	5.5	4.1	0.9	36.0*	12.4
COc1ccc(/C(C)=N/NC(=O)c2ccc(CSc3cccc4cccnc34)cc2)cc1OC	0.5	0.9	46.1	0.7	18.4	28.9
COc1ccc(N2C(=O)CCC2(C#N)c2ccc(Br)cc2)cc1 (configuration not stated)	0.4	0.0	57.2*	0.9	15.3	8.9
COc1cccc(C(C)NC(=O)Nc2cccc(C(F)(F)F)c2)c1 (configuration not stated)	0.3	4.6	67.3*	0.5	11.1	45.6
N#C/C(=C\c1cn[nH]c1-c1ccc(Cl)cc1)C(=O)NCc1ccccc1	0.1	-1.0	88.1*	0.1	21.1	87.5*
CCN(c1ccccc1)S(=O)(=O)c1ccc(NC(=S)NC(=O)c2cccs2)cc1	0.7	-1.0	32.4	0.2	11.2	77.0*
CCOc1ccc(C(=O)N2CCCN(C(=O)c3ccc(OCC)cc3)CC2)cc1	0.7	-8.2	29.6	0.4	-0.7	61.0*
CN(CC(=O)O/N=C(\N)c1ccc([N+](=O)[O-])cc1)S(=O)(=O)c1ccccc1	0.9	-2.2	14.4	1.1	15.8	-5.0
O=C(O)CC(C(=O)OC1CCCCC1)N1CCOCC1 (configuration not stated)	0.9	0.0	5.0	0.8	17.9	20.3
COc1ccc(NC(=O)CSc2nc(C)c3c(c2C#N)CCCC3)cc1	0.8	2.2	19.9	0.8	6.5	21.0
CCOc1ccc(OCCOc2cccc(C(F)(F)F)c2)cc1	0.7	-1.1	26.2	1.5	-7.2	-47.3
COc1ccc(OC)c(S(=O)(=O)Nc2ccc(F)cc2)c1	0.5	-3.2	51.7*	1	11.6	3.2
CCOC(=O)N1CCC(Nc2c(-c3ccccc3)c(=O)c2=O)CC1	0.7	-1.6	32.7	0.7	5.6	25.5
COc1ccc(C(c2nnnn2Cc2cccs2)N2CCC(C(N)=O)CC2)c(OC)c1 (configuration not stated)	0.9	0.1	12.2	0.8	10.2	18.5
O=C(CN1CCN(Cc2ccccc2F)C1=O)NCc1ccco1	1	-7.3	-0.5	1	0.5	-0.2
CC(C)CNC(=O)C1CC(=O)OC12CCCCC2 (configuration not stated)	1	10.6	-2.1	1	5.3	2.7
O=C1/C(=C/c2ccc(F)c(F)c2)CSc2sccc21	0.6	-1.1	40.1	0.2	8.6	77.7*
C=CCn1c(SCC(=O)NC2CCCCC2)nnc1-c1sc(N)nc1C	1	0.3	0.8	0.7	7.4	32.9
SMILES	CYP2C19 act	PostGolgi yeast	CYP2C19 inhib	CYP2C9 activ	PostGolgi ctrl	CYP2C9 inh
CCOC(=O)c1c(NC(=O)c2ccccc2C)sc2c1CC(C)(C)OC2	0.5	-0.5	46.9	0.2	5.3	77.1*
CC1=C(C(=O)OC(C)C)C(/C=C/c2ccccc2)NC(=O)N1 (configuration not stated)	1.1	.	-14.1	1.1	.	-12.3
O=C(O)CCc1nn2cnc3sc4c(c3c2nc1=O)CCCC4	1	-3.5	0.3	1.2	5.1	-21.1
Cc1ccc(S(=O)(=O)N(CC(=O)N2CCOCC2)C2CCCCC2)cc1	1	-11.1	-1.2	0.9	-4.3	9.3
COC(=O)C1CCN(C(=O)COC(=O)Cn2cnnn2)CC1	1.2	-3.1	-16.7	1.1	6.0	-12.0
Cc1cc(C)c2nc(N3CCCC(C(=O)N4CCN(c5ncccn5)CC4)C3)sc2c1 (configuration not stated)	0.8	-1.6	24.3	0.5	66.6*	46.7
